Experiment [1] deals with Tumor necrosis factor receptor superfamily member 10B (Homo sapiens) (UniProt O14763). Put plainly: caspase-8 TRAIL sensitization, hit retest, confirmation, cell-based, NB7+caspase-8, with/without TRAIL, luminescence panel (AID 651596). As to conditions: NB7 neuroblastoma + caspase-8, TRAIL sensitization, luminescence viability, with TRAIL, mean of runs, at 10 µM, stronger effect = higher value; in the data active = activity above about 50%; inactive = the rest.

Experiment in experiment [2]: as above
The note with it: NB7 neuroblastoma + caspase-8, without TRAIL, luminescence viability, without TRAIL, mean of runs, at 10 µM.

Here are results for 26 compounds from PubChem BioAssay.

Tumor necrosis factor receptor superfamily member 10B (Homo sapiens), sequence (O14763 whole entry, looked up): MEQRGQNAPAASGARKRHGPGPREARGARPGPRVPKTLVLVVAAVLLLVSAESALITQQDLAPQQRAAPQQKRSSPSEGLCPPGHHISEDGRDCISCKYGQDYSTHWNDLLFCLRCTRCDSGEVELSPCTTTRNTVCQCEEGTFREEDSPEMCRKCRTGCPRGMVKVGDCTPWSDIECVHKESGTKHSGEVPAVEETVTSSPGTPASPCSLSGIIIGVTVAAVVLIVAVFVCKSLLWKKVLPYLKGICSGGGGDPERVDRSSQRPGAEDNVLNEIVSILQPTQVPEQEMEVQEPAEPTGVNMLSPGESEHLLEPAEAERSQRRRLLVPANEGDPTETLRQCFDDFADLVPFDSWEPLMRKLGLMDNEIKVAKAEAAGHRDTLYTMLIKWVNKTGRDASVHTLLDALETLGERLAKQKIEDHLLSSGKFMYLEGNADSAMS

On to `COc1ccc(-n2nc3cc(C)c(NC(C)=O)cc3n2)cc1`, for which the values for the activity in experiment [1] and in experiment [2] were 71.8% and 75.7%, respectively.
On the same counts, the results for `Cc1csc(NC(=O)c2cc3c(s2)CCC3)n1` are 81.8% and 86.3%.
In the same order, the values of `COc1ccc(NC(=O)c2cccc3c2C(=O)c2ccc(-c4ccc(F)cc4OCc4ccccc4)cc2S3(=O)=O)cc1` are 20.6% and 31.4%.
Turning to `Cc1cccc(NC(=O)c2ccc3c(Cl)c4c(nc3c2)CCCC4)n1`, the activity in experiment [1] amounted to 77.1%; in experiment [2], 80%.
In the same order, the values of `NNc1nc(-c2ccccc2)nc2sc3c(c12)CCCC3` are 57.2% and 54.4%.
On the same counts, the results for `Cc1cccc(N2CCN(C(=S)Nc3ccc4nc(N5CCN(C)CC5)cc(C)c4c3)CC2C)c1` (configuration not stated) are 75.8% and 98%.
In the same order, the values of `Cn1nccc1C(=O)Oc1cccc(/C=N/NC(=O)c2ccccc2O)c1` are 44.5% and 13.6%.
As for `O=C1C(=C2CCc3ccccc32)Cc2ccccc21`, the activity in experiment [1] was determined as 41.5%; in experiment [2], 48.9%.
In the same order, the values of `CCOC(=O)[C@]12Cc3c(cc(OC)c(OC)c3OC)[C@H]1N(C1CCCCC1)C(=O)c1cc(OC)ccc12` are 61.2% and 80.1%.
On the same counts, the results for `Cc1ccccc1C(=O)N1CCN(c2ccc(NC(=O)c3ccc([N+](=O)[O-])o3)cc2)CC1` are 86% and 99.5%.
On the same counts, the results for `CCN1CCN(Cc2ccc(NC(=O)c3cc(NC(=O)c4cncc(-c5ccc(C#N)cc5)c4)cc(OC)c3)cc2C(F)(F)F)CC1` are 58% and 98.7%.
Consider `COc1ccc(NC(=O)c2cccc(N3C(=O)c4ccc(C(=O)Nc5ccc(OC)c(O)c5)cc4C3=O)c2)cc1O`, for which the results for the activity in experiment [1] and in experiment [2] were 71.7% and 85.6%, respectively.
On the same counts, the results for `Cc1cccc(N2CCN(C(=S)Nc3ccc4nc(N5CCN(C)CC5)cc(C)c4c3)CC2)c1C` are 98% and 99.2%.
As to `Clc1ncnc2c1oc1ccccc12`, the values for the activity in experiment [1] and in experiment [2] were 82.7% and 60.4%, respectively.
Consider `Cc1ccc2nc(NC(=O)c3ccccc3F)sc2c1`, for which the activity was 67.5% in experiment [1] and 64% in experiment [2].
In the same order, the values of `CC(C)(C)C1CCc2sc(C(=O)NNC(=O)CCl)cc2C1` (configuration not stated) are 98.8% and 95.6%.
In the same order, the values of `Cc1cccc(/C(N)=N/OC(=O)c2ccoc2C)c1` are 90.8% and 91.8%.
On the same counts, the results for `Cc1cc(NCCCn2ccnc2)n2ncc(-c3ccc(Cl)cc3)c2n1` are 45.8% and 48.5%.
Take `CCc1nnc(NC(=O)c2nc(S(=O)(=O)Cc3cccc(C)c3)ncc2Cl)s1`: the values for the activity in experiment [1] and in experiment [2] were 97.6% and 90.3%, respectively.
In the same order, the values of `O=C(Nc1ccc(Cl)cc1)Nc1ccccc1C(=O)O` are 58.3% and 45.1%.
On the same counts, the results for `O=C(Nc1nc2ccccc2[nH]1)c1ccc(Cl)cc1` are 94.4% and 94.1%.
With `O=C1c2ccccc2S(=O)(=O)c2cc(N3CCOCC3)ccc21`, the activity in experiment [1] was found to be 73.2%; in experiment [2], 73.9%.
In the same order, the values of `O=C(NC1CC1)C1CCN(S(=O)(=O)c2ccc(Cl)c([N+](=O)[O-])c2)CC1` are 65.2% and 88.2%.
As to `COc1ccc(-c2nc3ccccc3[nH]2)cc1`, the figures for the activity in experiment [1] and in experiment [2] were 89% and 90.7%, respectively.
In the same order, the values of `O=C(CSc1nnc(-c2csc3c2CCCC3)o1)Nc1ccccc1` are 76.4% and 76.5%.
Consider `Cc1cc(NC(=O)c2cc3n(n2)C(C(F)(F)F)CC(c2ccco2)N3)no1` (configuration not stated), for which the figures for the activity in experiment [1] and in experiment [2] were -11.1% and -14.8%, respectively.
